# Screening data from PubChem.
# hNpr1 antagonist – Natriuretic polypeptide receptor (hNpr1) antagonism - Primary qHTS; Atrial natriuretic peptide receptor 1 (Homo sapiens), P16066; HEK293 hNpr1 GloSensor cGMP, ANP-stimulated luminescence; Potency, µM (highest dose often 46.3 µM), for the others: at the top dose activity change, negative = inhibition, most hits filed as inhibitors; hit rate 1.6% among 76,000; AID 1347048, 2019; calls by dose curve; also: % is scaled to controls: 0 for no effect and ±100 for the full control effect; nearly all actives have a fitted effect of over 60% in size
# Target sequence (P16066 whole entry, looked up): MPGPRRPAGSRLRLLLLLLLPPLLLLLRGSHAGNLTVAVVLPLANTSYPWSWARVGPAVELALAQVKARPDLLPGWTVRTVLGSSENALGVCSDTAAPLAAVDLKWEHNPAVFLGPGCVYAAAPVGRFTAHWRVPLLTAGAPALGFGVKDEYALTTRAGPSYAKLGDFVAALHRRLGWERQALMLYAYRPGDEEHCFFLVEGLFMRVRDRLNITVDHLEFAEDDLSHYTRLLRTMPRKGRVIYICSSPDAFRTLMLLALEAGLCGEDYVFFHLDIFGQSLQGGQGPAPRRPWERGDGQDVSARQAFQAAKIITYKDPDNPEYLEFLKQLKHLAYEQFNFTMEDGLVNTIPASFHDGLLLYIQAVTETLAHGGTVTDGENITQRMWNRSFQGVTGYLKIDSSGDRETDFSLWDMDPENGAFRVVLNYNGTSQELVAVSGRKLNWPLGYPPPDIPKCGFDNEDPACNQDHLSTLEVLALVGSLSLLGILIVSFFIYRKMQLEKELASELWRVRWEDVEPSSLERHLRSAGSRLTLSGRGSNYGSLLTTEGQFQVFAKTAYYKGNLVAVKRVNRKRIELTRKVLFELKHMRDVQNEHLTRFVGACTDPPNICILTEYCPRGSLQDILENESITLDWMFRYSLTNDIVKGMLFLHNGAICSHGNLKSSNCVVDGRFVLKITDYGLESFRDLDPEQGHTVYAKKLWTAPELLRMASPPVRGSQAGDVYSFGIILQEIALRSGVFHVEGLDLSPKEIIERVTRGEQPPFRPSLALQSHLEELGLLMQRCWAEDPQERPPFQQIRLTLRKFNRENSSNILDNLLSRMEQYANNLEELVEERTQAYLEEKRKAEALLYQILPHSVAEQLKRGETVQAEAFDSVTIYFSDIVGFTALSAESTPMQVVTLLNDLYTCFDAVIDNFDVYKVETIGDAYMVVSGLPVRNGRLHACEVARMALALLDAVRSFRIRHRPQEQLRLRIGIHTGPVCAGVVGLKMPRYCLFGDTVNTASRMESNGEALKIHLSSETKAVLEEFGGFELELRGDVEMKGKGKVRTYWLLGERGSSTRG
#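 Compound pre-incubated 30 min at room temperature on GloSensor-loaded HEK293 cells stably carrying hNpr1 and the pGS-40F cGMP biosensor. Stimulation uses hNppA at 0.1 nM final; luminescence is taken at baseline and 20 min post-agonist.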
# FLuc inh-1 – Firefly luciferase inhibition profiling of diverse chemical library using quantitative high-throughput screening. Luciferin 4-monooxygenase (Photinus pyralis), P08659. purified P. pyralis luciferase, luminescence, biochemical. Potency, µM (top dose mostly 115 µM), most hits filed as inhibitors. hit rate 2.5% among 76,000; also: % is scaled to controls: 0 for no effect and ±100 for the full control effect; nearly all actives have a fitted effect of over 65% in size
#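 Luminescence read by CCD imager after adding enzyme (10nM final) to wells holding compound, titrated in qHTS. Substrates 10uM each D-luciferin and ATP; buffer 50mM Tris acetate pH 7.5, 10mM Mg acetate, Tween-20, BSA.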
# 3T3 cytotox – Cytotoxic Profiling in NIH 3T3 Cell Line of Diverse Libraries Using Quantitative High-Throughput Screening; hit rate 4.3% among 94,000; AID 1345082, 2018; NIH 3T3 viability, CellTiter-Glo ATP luminescence, 48-72 h; Potency, µM (doses to about 96.7 µM), for inactives: at the top dose activity change, negative = cytotoxicity, actives largely listed as inhibitors; also: % is scaled to controls: 0 for no effect and ±100 for the full control effect; nearly all actives have a fitted effect of over 55% in size
#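 Cytotoxicity was measured by CellTiter-Glo ATP luminescence after 48 or 72 h compound exposure at 37 °C. Mouse NIH 3T3 fibroblasts were seeded at 400 cells/well and dosed by 23 nL pin transfer.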
# HEK293 tox – Cytotoxic Profiling in HEK 293 Cell Line of Diverse Libraries Using Quantitative High-Throughput Screening; HEK 293 viability, ATP luminescence (CellTiter-Glo), 48-72 h; Potency, µM (highest dose often 115 µM), for the others: top-dose activity change, negative = cytotoxicity, hits mostly inhibitors; hit rate 6.6% among 94,000; AID 1345083, 2018; also: % is scaled to controls: 0 for no effect and ±100 for the full control effect; nearly all actives have a fitted effect of over 60% in size
#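 Cells seeded first (HEK 293, 250 cells/well), then compound added by pintool. Incubation ran 48 or 72 hr at 37 degree Celsius. CellTiter-Glo was added and luminescence imaged after 10 min at room temperature.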
# FLuc SDR -ATP – Firefly luciferase (FLuc-C-HiBiT) SDR gain of signal screen - without ATP; shares compounds with FLuc inh-1; Purified FLuc-C-HiBiT, Nano-Glo HiBiT luminescence, no ATP; Potency, µM (series often up to 32.7 µM), for inactives: at the top dose activation (signal gain), hits mostly activators; hit rate 7.8% among 1,300; also: nearly all actives have a fitted effect of over 55% in size
# FLuc SDR ATP – Firefly luciferase (FLuc-C-HiBiT) SDR gain of signal screen - plus ATP | hit rate 8.7% among 1,300 | shares compounds with FLuc inh-1 | Potency, µM (doses to about 32.7 µM), for inactives: top-dose activation (gain of signal), hits mostly activators | purified FLuc-C-HiBiT + ATP, HiBiT complementation luminescence;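 also: signal reports ligand binding via conformational change of the enzyme rather than luciferase catalysis; % of control where 0% means no effect; nearly all actives have a fitted effect of over 55% in size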
# FLuc inh-2 – Firefly luciferase (FLuc-C-HiBiT) enzymatic inhibition screen - Functional assay | shares compounds with FLuc inh-1 | purified FLuc-C-HiBiT enzyme, luciferin luminescence | Potency, µM (top dose mostly 32.7 µM), without a hit: at the top dose activity change, negative = inhibition, most hits filed as inhibitors | hit rate 42% among 1,300; also: % is scaled to controls: 0 for no effect and ±100 for the full control effect; nearly all actives have a fitted effect of over 70% in size
# * = called active by the depositor; i = inactive; ? = inconclusive; · = no result given; [ ] = another dose, or the depositor's remark. A selection: hits, their analogues and other compounds. The true share with any hit is near 11%. Unless noted, calls follow the shape of the dose curve; as a rule, active = well fitted curve in the direction sought with a large enough effect; inconclusive = small, poorly fitted or top-dose-only effect, or another doubt; inactive = no such curve, though single readings can be large; an effect the other way counts as inactive or inconclusive. Potency is read from the fitted curve at half-maximal effect.
SMILES,hNpr1 antagonist,FLuc inh-1,3T3 cytotox,HEK293 tox,FLuc SDR -ATP,FLuc SDR ATP,FLuc inh-2
O=C(OCc1ccccc1)N1CCC2(CC1)C(=NC1CCCCC1)NC(=O)N2c1cccnc1,0.0%,i,-3.2%,-27.7%,·,·,·
CCN(CC)C(=O)c1coc(COc2ccc3c(c2)C(c2ccc(C)cc2)N(C(=O)C2CC2)CC3)n1 (stereo not given),-25.3%,i,?,10µM*,·,·,·
O=C(NC1CCN(c2nc3ncccc3o2)C1)C1CCCC1 (stereo not given),·,·,2.4%[138 µM],i,·,·,·
COCC(=O)N1CCC(N2C(=O)c3c(c(C)nn3-c3ccccc3)C2C)C1 (stereo not given),·,·,-25.3%,-15.8%,·,·,·
CC(=O)NC1(C)CN(Cc2ccc(-c3ccccc3OCc3ccccc3)s2)C1,?,7.08µM*,28.2µM*,39.8µM*,12.6%[49.3 µM],10.5%[49.3 µM],?
Cn1ccnc1CN1C(=O)CO[C@H](c2ccc(NC(=O)CCc3ccccc3)cc2)[C@H]1CO,0.7%,i,-23.2%,-30.7%,·,·,·
CNC(=O)c1cc(C2CC2)nc2c1c(C1CCN(C(=O)c3cccnc3)CC1)nn2C,·,·,-2.4%,i,·,·,·
COc1ccc(-c2cc(C(=O)NCc3c(C)cc(C)[nH]c3=O)c3c(c2)N(C(C)C)CCO3)cc1,-5.4%,i,?,28.2µM*,·,·,·
O=C(NCC1CC1)[C@@H]1OCCN(C2CC2)[C@H]1c1ccccc1,·,·,-16.7%,-17.3%,·,·,·
O=C(Nc1cccc(F)c1)[C@@H]1C[C@H](c2ccc(F)cc2)N([S+](=O)([O-])C2CC2)C1,-14.0%[70.6 µM],i,?,?,·,·,·
Cc1ccc(NC(=O)Nc2ccc(C)n(CC(=O)NCCC(C)C)c2=O)cc1,?,0.562µM*,35.5µM*,28.2µM*,?,?,1.11µM*
O=C(Nc1ncc(-c2ccccc2)c2c1OCC2)c1ccccc1,-22.7%[70.6 µM],5.62µM*,?,?,16.5%[49.3 µM],20.3%[49.3 µM],?
CC(CCn1cccn1)NC(=O)c1csc2nc(-c3ccc(C(F)(F)F)cc3)cn12 (stereo not given),-27.2%,12.6µM*,?,?,17.2%,12.3%,9.89µM*
O=C(NC1CCCC1)N1c2ccccc2CC1c1noc(C2CCOCC2)n1 (stereo not given),-28.3%,5.01µM*,-17.1%,?,23.3%,18.5%,?
O=S(=O)(c1cccc(Cl)c1)n1c(/C=C/c2ccccc2Cl)nc2ccccc21,·,·,·,·,1.57µM*,?,0.176µM*
Cc1ccc(CC(=O)NC2CCN(c3cc(-c4ccc(F)cc4)[nH]n3)C2)cc1 (stereo not given),-16.7%,i,?,?,·,·,·
O=C(NCc1ccccn1)c1ccc2nnc(C3CCCC3)n2c1,·,·,-9.7%[138 µM],1.9%[172 µM],·,·,·
CC(=O)c1ccc(NC(=O)N2C[C@@H]3C[C@H](C2)c2ccc(NC(=O)Nc4cccc(F)c4)c(=O)n2C3)cc1,0.9%,35.5µM*,-21.0%,-1.1%,·,·,·
C#CCn1c(/C=C/c2ccc(Cl)cc2)nc2ccccc21,·,·,·,·,3.94µM*,?,0.624µM*
COc1ccc(NC(=O)Nc2ccc(C)n(CC(=O)NCC(C)C)c2=O)cc1,-15.3%,1.58µM*,-17.3%,-29.0%,7.85µM*,?,3.51µM*
O=C(Cc1ccc(N(Cc2ccccc2)C(=O)c2ccco2)cc1)Nc1ccccc1,-15.5%,?,?,35.5µM*,·,·,·
CC(C)NC(=O)c1ccc2nc(-c3cccnc3)oc2c1,·,·,-10.3%[138 µM],-23.0%[172 µM],·,·,·
